Shown are actives, neighbours in structure and some others; about 15% of the full set was active somewhere.
ELG1 repair inh – ELG1-dependent DNA repair inhibition; HEK293T ELG1-luciferase reporter, luminescence, 16 h; DNA damage induced by 5-fluorouridine; Potency, µM (titrated, usually from 46.1 µM), for the others: top-dose activity change, negative = inhibition, most hits filed as inhibitors; AID 504467; 330,000 tested, 2.3% active; note: nearly all actives have a fitted effect of over 55% in size
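Cells (2,000 per well) received 5-fluorouridine plus test compound or DMSO and were incubated 16 hr at 37 °C, 5% CO2. Luciferase activity was read by luminescence 30 min after ONE-Glo addition; signal suppression marked inhibition of damage-induced ELG1 function.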
RORg inh – inhibitors of mouse ROR gamma transcriptional activity | P51450 | Drosophila S2 Gal4-RORgamma UAS-luciferase reporter, 20 h | Potency, µM (series often up to 53.6 µM), for the others: top-dose activity change, negative = inhibition, usual class: inhibitors | 310,000 tested, 5.4% active | AID 2551; note: nearly all actives have a fitted effect of over 60% in size
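ROR gamma transcriptional activity was tracked as Gal4-UAS luciferase output in stably transfected Drosophila Schneider cells, with compound added 1 hr before 700 uM copper sulfate induction and a 20 hr ambient-temperature incubation.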
ALOX12 inh – inhibitors of human 12S-lipoxygenase ALOX12. P18054. purified 12hLO, xylenol orange hydroperoxide absorbance. Potency, µM (titrated, usually from 108 µM), for the others: at the top dose activity change, negative = inhibition, usual class: inhibitors. 580,000 tested, 1.1% active
Target sequence (P18054 whole entry, looked up): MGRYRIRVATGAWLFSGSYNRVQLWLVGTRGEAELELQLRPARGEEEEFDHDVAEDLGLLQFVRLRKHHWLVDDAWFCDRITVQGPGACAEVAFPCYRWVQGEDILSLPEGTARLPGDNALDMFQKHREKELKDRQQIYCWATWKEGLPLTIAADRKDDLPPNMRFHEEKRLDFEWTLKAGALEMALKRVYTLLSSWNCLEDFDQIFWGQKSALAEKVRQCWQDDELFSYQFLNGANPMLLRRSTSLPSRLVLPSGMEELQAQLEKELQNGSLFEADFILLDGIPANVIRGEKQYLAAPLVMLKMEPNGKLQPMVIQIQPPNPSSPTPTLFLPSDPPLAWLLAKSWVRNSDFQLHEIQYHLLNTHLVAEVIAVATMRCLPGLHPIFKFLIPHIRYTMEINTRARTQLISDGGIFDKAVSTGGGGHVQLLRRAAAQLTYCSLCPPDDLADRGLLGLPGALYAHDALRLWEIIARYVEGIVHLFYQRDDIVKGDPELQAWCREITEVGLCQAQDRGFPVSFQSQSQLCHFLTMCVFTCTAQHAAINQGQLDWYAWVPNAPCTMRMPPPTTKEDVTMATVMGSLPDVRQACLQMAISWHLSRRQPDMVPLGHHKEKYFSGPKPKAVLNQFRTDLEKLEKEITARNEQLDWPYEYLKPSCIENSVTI
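Purified human 12hLO (150 nM final) in 25 mM Hepes, 0.01% Triton X-100, pH 7.0 was preincubated 15 min at room temperature with compound. Then 40 uM arachidonic acid was added, 30 min. Hydroperoxide was read by Fe-XO absorbance ratio 573/405 nm.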
TDP1 cell CPT – DT40-hTDP1 cell growth loss with CPT. chicken DT40 Tdp1-/-;hTDP1 cells + 20 nM CPT, ATP luminescence, 48 h. Potency, µM (series often up to 46.2 µM), for the others: at the highest dose activity change, negative = growth inhibition, most hits filed as inhibitors. 420,000 tested, 12% active; note: nearly all actives have a fitted effect of over 55% in size
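Cell growth measured by CellTiter-Glo luminescence after a minimum 48 h, 37 C compound exposure with 20 nM CPT in Tdp1-knockout DT40 cells stably expressing hTDP1, seeded 400/well; qHTS titration format.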
Gal4-VP16 FLuc – inhibits Gal4-VP16 luciferase reporter, ROR gamma counter-screen; Drosophila S2 Gal4-VP16 UAS-luciferase, luminescence, 20 h; 310,000 tested, 3.5% active; Potency, µM (top dose mostly 53.6 µM), without a hit: top-dose activity, negative = inhibition, usual class: inhibitors;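 note: Gal4-VP16 expression switched on by copper sulfate through the metallothionein promoter; nearly all actives have a fitted effect of over 50% in size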
DT40 TDP1 no CPT – qHTS for Inhibitors of human tyrosyl-DNA phosphodiesterase 1 (TDP1): qHTS in cells in absence of CPT | Potency, µM (top dose mostly 46.2 µM), inactives show at the top dose activity change, negative = growth inhibition, most hits filed as inhibitors | 420,000 tested, 15% active | DT40 Tdp1-/- hTDP1 cells, no CPT, ATP luminescence, 48 h; note: nearly all actives have a fitted effect of over 55% in size
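No-CPT arm: Tdp1-/-;hTDP1 DT40 cells (400/well) plus compounds, incubated ≥48 hr at 37 °C. Readout CellTiter-Glo luminescence.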
Active calls of the source: *. Calls come from the whole dose curve; as a rule, active = well fitted curve in the direction sought with a large enough effect; inconclusive = small, poorly fitted or top-dose-only effect, or another doubt; inactive = no such curve, though single readings can be large; an effect the other way counts as inactive or inconclusive. % is set by controls: 0 for no effect and ±100 for the full control effect; potency is the fitted concentration of half-maximal effect.

What do the screens show for `CCc1nc(N2CCN(Cc3ccc4c(c3)OCO4)CC2)c2oc3ccccc3c2n1`?
ELG1 repair inh: 17.0%; RORg inh: 12.6µM*; ALOX12 inh: -14.4%; TDP1 cell CPT: 25.9µM*; Gal4-VP16 FLuc: -29.3%; DT40 TDP1 no CPT: 25.9µM*

Results for N/C(=N\OC(=O)CC1CCCCC1)c1ccc([N+](=O)[O-])cc1 ?
ELG1 repair inh: 4.3%; RORg inh: 0.9%; ALOX12 inh: -0.4%; TDP1 cell CPT: 6.9%; Gal4-VP16 FLuc: 35.5µM*; DT40 TDP1 no CPT: -7.3%

How did COC(=O)c1ccccc1NC(=O)NCc1ccc2c(c1)CCN2C(=O)c1ccccc1 do in these assays?
ALOX12 inh: -22.1%; TDP1 cell CPT: 23.1µM*; DT40 TDP1 no CPT: 16.4µM*

What do the screens show for `CCN(CC)c1ccc(/C=N/NC(=O)C(O)c2ccccc2)cc1` (centres undefined)?
ELG1 repair inh: -6.9%; RORg inh: -1.7%; ALOX12 inh: 37.0%; TDP1 cell CPT: -6.5%; Gal4-VP16 FLuc: 3.0%; DT40 TDP1 no CPT: -13.2%

How did COc1cc(NC(=O)NCCn2c(C(F)(F)F)nc3ccccc32)cc(OC)c1 do in these assays?
ALOX12 inh: -12.1%

How did CC(C)Nc1nc(N)c(C(=O)C23CC4CC(CC(C4)C2)C3)s1 do in these assays?
ELG1 repair inh: 1.3%; RORg inh: -13.1%; ALOX12 inh: inconclusive; TDP1 cell CPT: 20.6µM*; Gal4-VP16 FLuc: -2.0%; DT40 TDP1 no CPT: inconclusive

Results for COc1ccc(OC)c(C(=O)CN2C(=O)N(c3ccc(C)cc3)S(=O)(=O)c3ccccc32)c1 ?
ALOX12 inh: -23.7%; TDP1 cell CPT: -12.0%; DT40 TDP1 no CPT: -23.6%

What do the screens show for `O=C(CSc1nc2ncc(Br)cc2[nH]1)Nc1ccccc1-c1ccccc1`?
ELG1 repair inh: inconclusive; RORg inh: inconclusive; ALOX12 inh: 1.8%; TDP1 cell CPT: 16.4µM*; Gal4-VP16 FLuc: inconclusive; DT40 TDP1 no CPT: inconclusive

What do the screens show for `C=CCN1C(=O)/C(=C\c2ccc(OC(=O)c3ccco3)c(OC)c2)SC1=S`?
ELG1 repair inh: 18.4%; RORg inh: 17.6%; ALOX12 inh: -15.2%; TDP1 cell CPT: -11.7%; Gal4-VP16 FLuc: -18.5%; DT40 TDP1 no CPT: inconclusive

How did Fc1ccc(CSc2cccc3cccnc23)cc1 do in these assays?
ALOX12 inh: 1.6%

How did COc1cc2c(cc1NC(=O)COC(=O)C(CCSC)NC(=O)c1ccccc1Cl)oc1ccccc12 (centres undefined) do in these assays?
ELG1 repair inh: inconclusive; RORg inh: 10µM*; ALOX12 inh: -26.8%; TDP1 cell CPT: inconclusive; Gal4-VP16 FLuc: inconclusive; DT40 TDP1 no CPT: inconclusive

Results for O=C(CCc1ccccc1)NC1(Cc2ccccc2)CCN(CCCc2ccccc2)C1=O (centres undefined) ?
ELG1 repair inh: inconclusive; ALOX12 inh: 2.5%; TDP1 cell CPT: 16.4µM*; DT40 TDP1 no CPT: 8.2µM*

What do the screens show for `CC(C)Oc1ccc(CNC(=O)Cc2ccc(NC(=O)N3CCSc4ncccc43)cc2)cc1`?
ALOX12 inh: -26.1%; TDP1 cell CPT: 16.4µM*; DT40 TDP1 no CPT: 16.4µM*

What do the screens show for `CSc1cccc(CN2CCC(CO)(Cc3cccc(C(F)(F)F)c3)CC2)c1`?
ELG1 repair inh: -18.9%; RORg inh: -4.5%; ALOX12 inh: inconclusive; TDP1 cell CPT: inconclusive; Gal4-VP16 FLuc: -2.2%; DT40 TDP1 no CPT: 16.4µM*

How did O=C(CCN1CCc2ccccc2C1)c1ccc2c(c1)OCCO2 do in these assays?
ELG1 repair inh: 1.5%; RORg inh: 3.16µM*; TDP1 cell CPT: 5.8µM*; Gal4-VP16 FLuc: 4.47µM*; DT40 TDP1 no CPT: 3.66µM*

Results for CCCOC(=O)c1ccc(Oc2c(-c3ccc(OCC)cc3O)n[nH]c2C)cc1 ?
ELG1 repair inh: inconclusive; RORg inh: -8.4%; ALOX12 inh: inconclusive; TDP1 cell CPT: 16.4µM*; Gal4-VP16 FLuc: -4.4%; DT40 TDP1 no CPT: 18.4µM*

What do the screens show for `COc1ccccc1-c1nn(CCC(=O)Nc2ccc(F)cc2)c2nc(C)cc(C)c12`?
ALOX12 inh: -2.2%

What do the screens show for `COC(=O)[C@]12CCCCC=C1N(Cc1ccccc1)C(=O)[C@H](CC(=O)NCCCCc1ccccc1)C2`?
ALOX12 inh: -6.5%; TDP1 cell CPT: 23.1µM*; DT40 TDP1 no CPT: inconclusive

How did O=C1CCc2cc(-c3csc(NC4CC4)n3)ccc2N1 do in these assays?
ALOX12 inh: 35.5µM*

How did CS(=O)(=O)c1ccccc1-c1nnc(NC(=O)COc2ccc(Cl)cc2)o1 do in these assays?
ELG1 repair inh: 0.2%; ALOX12 inh: 15.8%; TDP1 cell CPT: inconclusive; DT40 TDP1 no CPT: -9.1%

How did COC(=O)c1sccc1S(=O)(=O)Nc1ccc(OC(F)(F)F)cc1 do in these assays?
ALOX12 inh: 14.5%

How did CC(C)(O)CCc1cccc(C(=O)N[C@H]2CCC[C@H]2C(N)=O)c1 do in these assays?
ALOX12 inh: -1.3%

Results for COc1cc(OC)cc(C(=O)Nc2cccc(-c3nnc4n3CCCC4)c2)c1 ?
ALOX12 inh: 13.4%

Results for COc1ccc(NC(=O)c2sc3nc4c(c(-c5ccco5)c3c2N)CCCCC4)cc1 ?
ALOX12 inh: 1.4%

Results for CC(=O)N(C)c1ccc(C(O)(C(F)(F)F)C(F)(F)F)cc1 ?
ELG1 repair inh: 3.5%; RORg inh: 12.6µM*; ALOX12 inh: 6.5%; TDP1 cell CPT: -8.3%; Gal4-VP16 FLuc: -11.8%; DT40 TDP1 no CPT: inconclusive

How did COc1ccc2[nH]c(=O)c(CN(C)S(C)(=O)=O)cc2c1 do in these assays?
ALOX12 inh: 0.4%

Screening data deposited in PubChem by National Center for Advancing Translational Sciences (NCATS).
